Experimental data as given in PubChem BioAssay AID778 (Sanford-Burnham Center for Chemical Genomics, 2007).
Out of some 96,000 compounds screened, about 20,000 (21%) were called active.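 The calls were made as follows: active = CYP2C19 inhibition above a set limit at 5 µM in the primary screen (cut at about 50% in these data); inactive = the rest.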 A selection follows.

The compounds below were run against Cytochrome P450 2C19 (Homo sapiens) (UniProt P33261) (assay: blockers of cytochrome P450 2C19 activity – biochemical, luminescence, ADME assay, primary screen (AID 778;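 also: plate controls were negative control wells for no effect and 2.5 mM tranylcypromine positive control for full effect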)). Details: CYP2C19 Supersomes, luciferin-H EGE luminescence, 30 min; at 5 µM; active compounds read high.
Cytochrome P450 2C19 (Homo sapiens), sequence (P33261 whole entry, looked up): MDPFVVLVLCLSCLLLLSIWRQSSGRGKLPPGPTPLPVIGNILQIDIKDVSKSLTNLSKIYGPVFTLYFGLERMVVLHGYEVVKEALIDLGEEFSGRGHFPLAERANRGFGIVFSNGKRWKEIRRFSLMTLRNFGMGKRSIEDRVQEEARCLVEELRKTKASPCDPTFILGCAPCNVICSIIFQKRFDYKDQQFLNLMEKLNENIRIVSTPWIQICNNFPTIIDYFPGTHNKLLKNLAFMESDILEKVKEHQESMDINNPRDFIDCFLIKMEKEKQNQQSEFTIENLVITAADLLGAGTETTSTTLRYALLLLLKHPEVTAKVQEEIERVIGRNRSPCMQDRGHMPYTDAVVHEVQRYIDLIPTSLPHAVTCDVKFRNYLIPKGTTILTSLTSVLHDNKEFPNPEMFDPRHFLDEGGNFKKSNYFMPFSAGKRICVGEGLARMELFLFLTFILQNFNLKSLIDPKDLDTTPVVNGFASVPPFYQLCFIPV

Compound	inhibition
COc1ccc(N2CCN(CCNC(=O)CCN3C(=O)COc4ccccc43)CC2)cc1	6.4% (inactive)
COCCCNC(=O)COc1cc(C)c(Cl)c(C)c1	86.2% (active)
O=C(Nc1ccccc1F)c1cc(S(=O)(=O)N2CCCCC2)cs1	62% (active)
O=C1CSC(c2cccc(F)c2)N1c1ccc(O)cc1 (configuration not stated)	26.3% (inactive)
O=C(NCCc1ccco1)c1nn(Cc2ccccc2)c(=O)c2ccccc12	-8.3% (inactive)
O=C(c1cc(-c2cccs2)on1)N1CCCCC1	14.3% (inactive)
CC1Cc2ccccc2N1C(=O)c1cc2sccc2n1Cc1ccccc1 (configuration not stated)	25.4% (inactive)
Cc1ccc(C2CC(=O)NC(SCC(=O)OCc3ccccc3)=C2C#N)o1 (configuration not stated)	82.5% (active)
CC1(C)CC(CCC(=O)Nc2ccccc2Cl)C(=O)O1 (configuration not stated)	1.2% (inactive)
Cc1cccc(NC(=S)N2CCC(c3nc4ccccc4s3)CC2)c1	8.3% (inactive)
CCCc1nc2sc3c(c2c(=O)n1NC(=O)CCCl)CCCC3	88.5% (active)
COc1cc2cc(CN(CCN3CCCC3)C(=O)Nc3ccccc3Cl)c(=O)[nH]c2cc1OC	7.9% (inactive)
O=c1onc(-c2cccs2)n1Cc1ccccc1	79.9% (active)
Cc1cc(C)nc(SC(C)C(=O)N/N=C/c2cccs2)n1 (configuration not stated)	20.8% (inactive)
CC(=O)c1cccc(NC(=O)N2CCCC2C(=O)NCCc2ccccc2)c1 (configuration not stated)	30.9% (inactive)
C=CCN(C(=O)Cn1ncc2c1-c1cc(C)ccc1OC2)c1ccccc1	63.4% (active)
O=C(Nc1ccccc1C(=O)N1CCOCC1)C1CCC(=O)N1C1CCCC1 (configuration not stated)	-12.6% (inactive)
COc1cccc(OC)c1C(=O)Nc1ccc(N2CCCCC2)cc1	-3.6% (inactive)
O=C(CN1CCN(CC(=O)Nc2ccc3c(c2)OCO3)CC1)Nc1ccc(F)cc1	16.8% (inactive)
c1ccc2c(NCC3CCCO3)nc(-c3ccncc3)nc2c1 (configuration not stated)	94.5% (active)
C/C(=N\NC(=O)c1nc(C)cc(C)n1)c1ccccc1	-4% (inactive)

Compound	inhibition
O=C(CN1C(=O)NC(Cc2ccccc2)(Cc2ccccc2)C1=O)NCC1CCCCC1	41.6% (inactive)
CCC1CCCCN1CCNC(=O)c1[nH]c(C)c(C(C)=O)c1C (configuration not stated)	2.4% (inactive)
c1ccc(CSCCc2ccncc2)cc1	99.8% (active)
CCOc1ccc(N(CC(=O)NCc2ccc(OC)cc2)S(=O)(=O)c2c(C)noc2C)cc1	15.3% (inactive)
CCCOc1ccc(Cn2c(O)cc(=O)[nH]c2=O)cc1	-7.8% (inactive)
COc1ccc(/C=C2/S/C(=N/N=C3\CC4CCC3(C)C4(C)C)NC2=O)cc1 (configuration not stated)	-9.6% (inactive)
Cc1ccc2nc(S(=O)(=O)O)[nH]c2c1	-14.4% (inactive)
CCCc1nc(-c2ccccc2O)n(-c2ccccc2)n1	34% (inactive)
COc1cc(/C=C(\C#N)c2nc3c(s2)CC(C)CC3)ccc1O (configuration not stated)	2.4% (inactive)
Cc1noc(C)c1COC(=O)c1cc2ccccc2cc1O	89.3% (active)
Cc1ccc(Cn2ccc(NC(=O)C3C4CCC(C4)C3C(=O)O)n2)cc1 (configuration not stated)	15% (inactive)
O=C(O)C1CC=CCC1C(=O)Nc1ccccc1C(=O)N1CCN(c2ccccc2)CC1 (configuration not stated)	-10.7% (inactive)
CN(C)S(=O)(=O)c1ccc(NC(=O)COC(=O)c2n[nH]c3ccccc23)cc1	-17.2% (inactive)
CC1CC(C)CN(S(=O)(=O)c2cccc(C(=O)N3C(=O)c4cccc(N)c4C3=O)c2)C1 (configuration not stated)	5.9% (inactive)
CC(C)NC(=O)CSc1nnc(COc2ccccc2Cl)o1	60.8% (active)
COCCCN1C(=O)C(=O)/C(=C(/O)c2ccc3c(c2)CC(C)O3)C1c1cccnc1 (configuration not stated)	4.2% (inactive)
CC(=O)Nc1ccc(N2C(=O)C3C4CC(=O)C(c5ccccc54)C3C2=O)cc1 (configuration not stated)	30.7% (inactive)
CC1Cc2ccccc2N1C(=O)Cn1cnc2ccccc2c1=O (configuration not stated)	9.8% (inactive)
COC(C)(C)[C@]12CC(O)(C(C)C)ON1[C@H]1CCCCC1N2O (some centres not stated)	7% (inactive)
Cc1cc(C)cc(OCC(=O)Nc2nc3ccc([N+](=O)[O-])cc3s2)c1	19.6% (inactive)
COc1ccc(CNC(=O)C2CCN(S(=O)(=O)N3CCOCC3)CC2)cc1	-11.9% (inactive)

Compound	inhibition
CS(=O)(=O)N(C(=O)NC(=O)NC1CCS(=O)(=O)C1)C1CCCCC1 (configuration not stated)	-6.1% (inactive)
Cc1ccc(-c2c3c(=O)n(C)c(=O)n(C)c3cn2-c2ccccc2O)cc1	19% (inactive)
COc1ccccc1NC(=O)[C@H](COCc1ccccc1)NC(=O)OC(C)(C)C	54.6% (active)
Cc1[nH]n(-c2cccc(Cl)c2)c(=O)c1/C=N/n1c(C)nc2ccccc2c1=O	20.6% (inactive)
Nc1nnc(C2CCCC2)s1	8.1% (inactive)
CCOc1cc(C(=O)Nc2ncccn2)cc(OCC)c1OCC	7.1% (inactive)
C=CCSC1=C(C#N)C(c2cc(Br)c(O)c(OC)c2)CC(=O)N1 (configuration not stated)	67.5% (active)
CSc1nc2ccc(S(=O)(=O)N3CCc4ccccc43)cc2s1	47.8% (inactive)
O=C1c2cccc3cc(Br)cc(c23)C(=O)N1Nc1ccccc1	29.2% (inactive)
Cc1c(-c2ccccc2)nc(N)c(C#N)c1-c1cccs1	0.7% (inactive)
Cc1cccc2cc(CN(Cc3ccc4c(c3)OCO4)Cc3nnnn3C3CCCC3)c(=O)[nH]c12	33.8% (inactive)
O=C(NCCc1ccccn1)c1cc(C(=O)C2CCCCC2)c[nH]1	-1.5% (inactive)
Cc1ccc(N)cc1-n1c(C)ccc1C	23.2% (inactive)
CCOC(=O)C1(C(F)(F)F)N=C(N(C)C)OC(N(C)C)=N1	-7.2% (inactive)
COC(=O)c1ccccc1NC(=O)CN(Cc1ccccc1)S(C)(=O)=O	17.1% (inactive)
Cc1ccc(-c2csc(NC(=O)Cc3cccs3)n2)cc1C	10% (inactive)
CCn1c(Cc2ccccc2)nnc1SCC(=O)Nc1ccccc1	74% (active)
C=C(Br)Cn1c(CCCC)nc2ccccc21	63.8% (active)
COc1ccc(NC(=O)CN(C)S(=O)(=O)c2ccccc2)cc1OC	25.7% (inactive)
O=C(CCN1C(=O)c2ccccc2C1=O)Nc1ccncc1	36.2% (inactive)
